Among the data in PubChem BioAssay (NCI) are growth inhibition values, retold here.

Compounds without any hit were thinned out: in the full panel of roughly 79,000, 15% have a hit. The source made the active and inactive calls. Rule as the data show it: active = growth inhibition above about 70%; inactive = the rest.

The assay in a line: NCI Yeast Anticancer Drug Screen. Data for the rad50 strain (AID 155).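 Also: 0% = growth of vehicle-only cultures of the same strain.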 Particulars: S. cerevisiae rad50 strain growth inhibition; at 5.0 µM (retest, dose inferred, filed as 0.5); active compounds read high. In a few lines: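 Growth of the mutant yeast was measured after compound exposure and referenced to vehicle-treated cultures.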
In the case of `CC(C)N=C(NC(C)C)SCCCCCCSC(=NC(C)C)NC(C)C`, the growth inhibition is 2% (inactive).
For `CCCCCOC(=S)SSSC(=S)OCCCCC` the value was -38% (inactive); for `CCCCCCCCCCCCCCCC[N+](C)(C)CC(=O)O`, 6% (inactive).
For `Cc1cc(C)c([O-])c(-[n+]2c(-c3ccccc3)cc(-c3ccccc3)cc2-c2ccccc2)c1` the value was 14% (inactive); for `CC(=O)NNc1ccc(Cl)cc1[N+](=O)[O-]`, 18% (inactive).
The value for `O=C(NC(=Nc1ccccc1)SCCSC(=Nc1ccccc1)NC(=O)c1ccccc1)c1ccccc1` was 0% (inactive).
For the molecule `CN(C)CCCNc1ccc(O)c2c1C(=O)c1ccccc1C2=O`, the growth inhibition was 93% (active).
The value for `COC(=O)C(=O)C(/C=N/C(=S)NCCc1ccc(OC)c(OC)c1)=C(/O)c1ccc([N+](=O)[O-])cc1` was 3% (inactive); that for `CCCC(=O)OCC1CC2C=CC1C2` (stereo not given) was 0% (inactive).
The value for `CN(NC(=O)/C(=C/c1cc(Cl)cc(Cl)c1O)NC(=O)c1ccccc1)c1cnn(-c2ccccc2)c(=O)c1Cl` was 15% (inactive); that for `CC(C)N(C(=O)CC1(O)CCCCC1)C(C)C` was 2% (inactive).
As to `COC(=O)C1C(c2ccccc2)=N[C@@H](c2ccccc2)[C@H]1C(=O)OC` (stereo not given in full), the growth inhibition was 2% (inactive).
For `O=C1C(=Cc2ccccc2O)N=C(c2ccccc2)N1n1c(-c2ccccc2)nc2ccccc2c1=O` the value was 5% (inactive); for `CCOc1ccc2c(c1)[n+]([O-])c(-c1ccc([N+](=O)[O-])cc1)c(N)[n+]2[O-]`, 22% (inactive); for `O=C(NCCCNCCCCNCCCNC(=O)c1cc(-c2ccccc2)nc2ccccc12)c1cc(-c2ccccc2)nc2ccccc12`, 49% (inactive).
